The values that follow come from PubChem BioAssay (NCI).

Some test systems named below: NCI-H23 lung; NCI-H226 lung; NCI-H322M lung; HOP-62 NSCLC; NCI-H460 lung; HOP-92 NSCLC; NCI-H522 lung; A549/ATCC NSCLC; 786-0 renal; DU-145 prostate; K-562 leukemia; MALME-3M melanoma; MDA-MB-231 breast; RXF 393 renal; SF-268 CNS; SF-295 CNS; SF-539 CNS; UACC-257 melanoma; M14 melanoma; COLO 205 colon.
Test in all cases: NCI-60 one-dose screen, 48 h (100 = growth as untreated, 0 = no growth, -100 = all killed)
Holding throughout (details): 10 µM unless noted

Structures are written as SMILES. This is part of a sample that, as a whole, favours compounds with a hit. Of some 83,000 tested, about 20% had one in any assay.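 Method: cells in 96-well plates; compound added at one concentration; 48 h incubation; percent growth measured; values under 10 scored active.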 A number with no mark means an inactive call. Activity calls are given as the source filed them.

Take `Cc1csc(/N=C(N)/N=C(\N)c2cccc(C#N)c2)n1`: the growth in the test on NCI-H23 lung was 84.5%; in the test on NCI-H226 lung, 86.5%; in the test on NCI-H322M lung it was 96.6%; in the test on HOP-62 NSCLC, 64.6%; in the test on NCI-H460 lung, 64.8%; with HOP-92 NSCLC, 27%. The growth was 79.6% in the test with NCI-H522 lung; 71.9% in the test with A549/ATCC NSCLC; 87.8% in the test with 786-0 renal; 97.8% in the test with DU-145 prostate; 43.5% with K-562 leukemia; 68.8% in the test with MALME-3M melanoma. Moreover, the growth with MDA-MB-231 breast was 88.7%; in the test with RXF 393 renal, 73.9%; in the test on SF-268 CNS, 77.4%; in the test on SF-295 CNS, 51.7%; with SF-539 CNS, 76.7%; with UACC-257 melanoma, 80.8%. Besides, the growth in the test with M14 melanoma was 45.2%.
Turning to `COc1ccc(CC(C)=C(c2ccc(OCCN3CCCC3)cc2)c2ccc(OCCN3CCCC3)cc2)cc1`, the growth was -82.4% (active) in the test on NCI-H23 lung; -69.2% (active) in the test on NCI-H226 lung; -75.7% (active) in the test with NCI-H322M lung; -66% (active) with HOP-62 NSCLC; -62.3% (active) in the test on NCI-H460 lung; -82.4% (active) with HOP-92 NSCLC. The growth was -86% (active) in the test with NCI-H522 lung; -68.2% (active) with A549/ATCC NSCLC; -79.3% (active) in the test on 786-0 renal; -88.6% (active) in the test with DU-145 prostate; 1.41% (active) in the test on K-562 leukemia; -82.9% (active) with MALME-3M melanoma. For the same compound, the growth in the test with MDA-MB-231 breast was -83.9% (active); in the test on RXF 393 renal, -95.3% (active); in the test with SF-268 CNS it was -64.4% (active); with SF-295 CNS, -87.7% (active); with SF-539 CNS it was -90.1% (active); in the test on UACC-257 melanoma it was -86.6% (active). Further, the growth in the test on M14 melanoma was -87.5% (active).
As to `O=C(CSc1nc2ccccc2c(=O)n1-c1ccc(S(=O)(=O)Nc2ccc(Cl)nn2)cc1)Nc1ccc(S(=O)(=O)Nc2ccc(Cl)nn2)cc1`, the growth was 100% in the test with NCI-H23 lung; 99% with NCI-H226 lung; 101% in the test with NCI-H322M lung; 104% with HOP-62 NSCLC; 101% with NCI-H460 lung; 107% with HOP-92 NSCLC. The growth with NCI-H522 lung is 101%; in the test on A549/ATCC NSCLC, 105%; in the test on 786-0 renal, 98.7%; in the test on DU-145 prostate it was 107%; with K-562 leukemia it was 88.1%; in the test on MALME-3M melanoma, 102%. Besides, the growth with MDA-MB-231 breast was 102%; in the test on RXF 393 renal it was 102%; with SF-268 CNS, 101%; with SF-295 CNS, 102%; in the test with SF-539 CNS it was 103%; in the test with UACC-257 melanoma it was 101%. Further, the growth in the test on M14 melanoma is 111%.
As for `C/C(=N/N)c1nnn(-c2ccc(Br)cc2)c1C`, the growth in the test with NCI-H23 lung is 99.6%; with NCI-H226 lung it was 91.5%; in the test with NCI-H322M lung it was 95.7%; in the test with HOP-62 NSCLC it was 93.7%; with NCI-H460 lung, 102%; in the test on HOP-92 NSCLC, 93.4%. For the same compound, the growth is 91.5% with NCI-H522 lung; 99.4% with A549/ATCC NSCLC; 103% in the test with 786-0 renal; 115% with COLO 205 colon; 108% with DU-145 prostate; 91.2% in the test with K-562 leukemia. Also, the growth in the test with MALME-3M melanoma was 102%; in the test with MDA-MB-231 breast it was 101%; in the test on RXF 393 renal, 103%; with SF-268 CNS, 97.8%; in the test on SF-295 CNS it was 94.2%; in the test with SF-539 CNS, 93.1%. Besides, the growth in the test on UACC-257 melanoma and in the test on M14 melanoma was 105% in each case.
For `Cc1ccc(-c2cc3nc(C(Cl)Cl)nc(-c4ccc(S(=O)(=O)N(C)C)cc4)n3n2)cc1`, the growth is 90.9% in the test on NCI-H23 lung; 87.7% with NCI-H226 lung; 107% in the test with NCI-H322M lung; 77.9% with HOP-62 NSCLC; 93.5% in the test with NCI-H460 lung; 128% in the test on HOP-92 NSCLC. For the same compound, the growth is 89.7% in the test on NCI-H522 lung; 88.4% in the test on A549/ATCC NSCLC; 97.9% in the test on 786-0 renal; 98.1% in the test with COLO 205 colon; 85.3% with DU-145 prostate; 41% in the test with K-562 leukemia. Also, the growth in the test with MALME-3M melanoma was 100%; with MDA-MB-231 breast it was 95.1%; in the test on RXF 393 renal, 90.1%; with SF-268 CNS, 98.7%; in the test with SF-295 CNS, 86.2%; in the test on SF-539 CNS, 80.3%. The growth is 100% with UACC-257 melanoma and 93.1% with M14 melanoma.
On to `CN1CCN(CC#CCn2c3c(c4ccccc42)C[C@]2(C)[C@H]4CC=C5[C@@H]6CC(C)(C)CC[C@]6(C(=O)N6CCOCC6)CC[C@@]5(C)[C@]4(C)CC[C@H]2C3(C)C)CC1`, for which the growth in the test with NCI-H23 lung is 74%; in the test on NCI-H226 lung it was 85.7%; in the test on NCI-H322M lung, 94.9%; with HOP-62 NSCLC, 91.7%; in the test with NCI-H460 lung, 17.6%; in the test with HOP-92 NSCLC, 22.5%. The growth is 97% with NCI-H522 lung; 41.9% with A549/ATCC NSCLC; 76.3% with 786-0 renal; 64.8% in the test with DU-145 prostate; -23% (active) in the test on K-562 leukemia; 83.3% in the test with MALME-3M melanoma. Moreover, the growth was 43.1% with MDA-MB-231 breast; 68.4% with RXF 393 renal; 83.5% in the test on SF-268 CNS; 99.3% in the test on SF-295 CNS; 73.9% in the test on SF-539 CNS; 102% in the test on UACC-257 melanoma. Also, the growth with M14 melanoma is 87.7%.
For `Cc1ccc(NC(=O)Nc2nc3ccc([N+](=O)[O-])cc3s2)cc1`, the growth with NCI-H23 lung is -4.55% (active); in the test on NCI-H226 lung, 6.4% (active); in the test on NCI-H322M lung, 4.58% (active); in the test on HOP-62 NSCLC, -4.29% (active); with NCI-H460 lung, 3.09% (active); in the test with HOP-92 NSCLC, -33% (active). Further, the growth in the test with NCI-H522 lung is -10.6% (active); in the test on A549/ATCC NSCLC it was 4.97% (active); in the test with 786-0 renal it was 8.32% (active); with DU-145 prostate, 17.9%; in the test on K-562 leukemia, 10.7%; in the test on MALME-3M melanoma, -19.2% (active). Besides, the growth in the test on MDA-MB-231 breast was 2.83% (active); in the test on RXF 393 renal, -12.1% (active); with SF-268 CNS it was 10.8%; in the test on SF-295 CNS, 0.916% (active); in the test on SF-539 CNS it was 14%; in the test with UACC-257 melanoma it was -12.5% (active). Besides, the growth in the test on M14 melanoma was 7.25% (active).
`CCc1nnc(NC(=O)c2cc(-c3ccc(Cl)cc3Cl)oc2C)s1`: the growth is 85.7% with NCI-H23 lung; 85.6% with NCI-H226 lung; 85.4% in the test on NCI-H322M lung; 96% in the test with HOP-62 NSCLC; 53.9% in the test on NCI-H460 lung; 92% in the test on HOP-92 NSCLC. Besides, the growth is 79.4% in the test on NCI-H522 lung; 77.1% with A549/ATCC NSCLC; 95.9% in the test on 786-0 renal; 93.5% in the test with DU-145 prostate; 86% in the test with K-562 leukemia; 88.3% in the test with MALME-3M melanoma. The growth is 91.5% with MDA-MB-231 breast; 109% in the test on RXF 393 renal; 89.3% in the test on SF-268 CNS; 94.2% with SF-295 CNS; 92.4% with SF-539 CNS; 103% with UACC-257 melanoma. For the same compound, the growth with M14 melanoma was 93.3%.
